Rows were chosen to be rich in hits. Some 2.4% of all compounds tested hit in one or more screens of this group.
D2 ag-1: HTS Assay for Allosteric Agonists of the Human D2 Dopamine Receptor: Primary Screen for Agonists | HEK293 T-REx D2 cells, calcium flux agonist mode | activation, % at 2 µM | hit rate 0.53% among 340,000 | AID 485358, 2010;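 active means activation over 3 SD above normal in the single-dose calcium agonist read, cut at about 30% in these data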
Target sequence (P14416 whole entry, looked up): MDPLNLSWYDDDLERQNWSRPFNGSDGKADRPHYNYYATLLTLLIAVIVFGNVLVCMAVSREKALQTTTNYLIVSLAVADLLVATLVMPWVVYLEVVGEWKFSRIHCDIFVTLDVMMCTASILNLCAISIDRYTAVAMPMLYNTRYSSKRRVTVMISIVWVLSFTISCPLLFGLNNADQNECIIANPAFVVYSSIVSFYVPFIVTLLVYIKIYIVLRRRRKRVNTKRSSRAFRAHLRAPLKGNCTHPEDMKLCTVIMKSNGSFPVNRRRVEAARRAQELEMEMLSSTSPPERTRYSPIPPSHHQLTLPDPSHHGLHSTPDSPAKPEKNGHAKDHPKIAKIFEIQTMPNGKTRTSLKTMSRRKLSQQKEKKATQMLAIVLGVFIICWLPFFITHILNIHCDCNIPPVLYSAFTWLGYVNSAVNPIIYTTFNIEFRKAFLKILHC
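Calcium-flux readout, 1 cycle/sec over 180 s following compound pin transfer, in inducible HEK293 Trex D2 cells (force-coupled); dopamine controls included. Positive calcium responses during this window marked compounds as potential agonists.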
D2 PAM-1: Beta-Arrestin HTS for Positive Allosteric Modulators of the Human D2 Dopamine Receptor: Potentiators. DiscoveRx D2 beta-arrestin cells, luminescence, 90 min; 100% = 57 uM dopamine signal. potentiation, % (no concentration beside the values). hit rate 0.23% among 360,000; in the data active means potentiation above about 50%; inconclusive means mostly about 30% to 49%
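PathHunter D2 cells, attached overnight at 37 deg C, received compound in DMSO plus dopamine at EC20 (50 nM final) for 90 min at 37 deg C. Beta-arrestin recruitment was read as luminescence after 1 h with detection reagent at ambient temperature.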
D2 PAM-2: HTS Assay for Positive Allosteric Modulators of the Human D2 Dopamine Receptor: Primary Screen for Potentiators; HEK293 T-REx D2, calcium flux, EC20 dopamine potentiation; potentiation, % at 10 µM; hit rate 0.34% among 340,000; AID 485347, 2010;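 active means potentiation over 3 SD above the plate norm, cut at about 30% in these data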
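Potentiation of an EC20 dopamine calcium response measured kinetically over 180 s, after a preceding 180 s compound-only read flagging agonists. Cells: inducible Hek293 Trex D2 line, 4000/well, cultured overnight at 30 C before dye loading.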
D2 ag-2: Beta-Arrestin HTS for Positive Allosteric Modulators of the Human D2 Dopamine Receptor: Agonists; DiscoveRx PathHunter D2 beta-arrestin, luminescence, 90 min; 100% = 57 uM dopamine signal; activation, % (concentration not given with the values); hit rate 0.084% among 360,000; AID 624465, 2012; in the data active means activation above about 40%; inconclusive means between about 15% and that limit
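Agonist mode: compounds alone added to overnight-plated D2 PathHunter cells for 90 min at 37 C, with 57 uM final dopamine (EC100) defining full response. Beta-arrestin recruitment detected by chemiluminescent reagent, read after 1 h at ambient temperature.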
D2 antag: HTS Assay for Allosteric Antagonists of the Human D2 Dopamine Receptor: Primary Screen for Antagonists; D(2) dopamine receptor (Homo sapiens), P14416; inhibition, % at 10 µM; hit rate 2% among 340,000; HEK293 TREx D2 cells, calcium flux, dopamine EC80; AID 485344, 2010; in the data active means inhibition above about 30%; inactive means below that, where a call was filed
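Antagonism is scored as inhibition of an EC80 dopamine-evoked calcium signal in a force-coupled, tetracycline-inducible HEK293 T-REx D2 line, with compound present 180 s before agonist.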
Each line names hits and unclear results; the compound was inactive in the other large screens; ! = a repeat was not active.

Cc1ncoc1C(=O)N1CCc2c([nH]c3ccccc23)C1C1CCCCC1 (centres undefined)	none
O=C(NC1CCN(Cc2ccc(Cl)cc2)CC1)c1cn(-c2ccccc2)nc1-c1cccnc1	D2 antag 74.0
O=c1oc2ccccc2cc1-c1cn2cc(Cc3ccc(Br)cc3)sc2n1	none (no result: D2 PAM-1, D2 ag-2, D2 antag)
O=C(NCCN1CCOCC1)c1cc2sccc2n1Cc1ccc(F)cc1	D2 antag 38
CCOc1ccc(-n2cc(-c3ccccc3)c3c(NCCc4ccccc4)ncnc32)cc1	none (no result: D2 PAM-1, D2 ag-2, D2 antag)
CCCC1(C(=O)OC)NC(c2cccc(F)c2)C2C(=O)N(CC)C(=O)C21 (centres undefined)	D2 antag 31
CC(NCC(=O)Nc1cc(S(=O)(=O)N2CCOCC2)ccc1N1CCOCC1)c1ccco1 (centres undefined)	D2 antag 64
CSc1ccc(CCNC(=O)CN2C(=O)COc3ccc(S(=O)(=O)N4CCCCCC4)cc32)cc1	none (no result: D2 PAM-1, D2 ag-2, D2 antag)
COC(=O)C1C(=O)NC(SC)=C(C#N)C1c1ccccc1 (centres undefined)	D2 PAM-2 34
Cc1ccc(S(=O)(=O)N(CC(=O)N2CCOCC2)CC(=O)N2CCOCC2)cc1	D2 PAM-2 31.1
Cc1cc(C[n+]2cc(Br)ccc2N)c2ncccc2c1	D2 antag 32
COc1ccc(CCNC(=O)c2ccc3nc(N4CCOCC4)sc3c2)cc1OC	none
Cc1nc(SCC(=O)Nc2ccccc2Cl)oc1C	D2 antag 31.2
Cc1cc(C)nc(N/N=C/c2ccccc2)n1	D2 antag 44
O=C(c1ccc(F)cc1)N(NC(=O)C(O)(c1ccccc1)c1ccccc1)c1ccccc1	D2 antag 40
Clc1cccc(OCCn2cncn2)c1Cl	none (no result: D2 ag-1, D2 PAM-2, D2 antag)
O=C1CC(C(=O)Nc2ccccc2)N=C(N2CCOCC2)N1 (centres undefined)	none
CS(=O)(=O)Nc1ccc(-c2nc3ccccc3s2)cc1	none (no result: D2 ag-1, D2 PAM-1, D2 ag-2, D2 antag)
O=C(COC(=O)/C=C/c1cccc(F)c1)NNC(=O)c1ccccc1	D2 antag 45
O=C(NCc1ccccc1)C(=O)NCC(c1ccco1)N1CCN(c2ccccc2F)CC1 (centres undefined)	none
CCc1ccc(CNC(=O)c2cccc(-n3cnc4cccnc43)c2C)cc1	none (no result: D2 PAM-1, D2 ag-2, D2 antag)
COC(=O)c1cc(NC(=O)c2oc(=O)c3ccccc3c2-c2ccccc2)cc(C(=O)OC)c1	none (no result: D2 PAM-1, D2 ag-2, D2 antag)
Cc1cc(C)n2nc(CNC(=O)c3cccc(Cl)c3)nc2n1	none (no result: D2 PAM-1, D2 ag-2, D2 antag)
COc1ccc(CN2CCN(Cc3ccccc3F)CC2)c(OC)c1	none
Cc1ccc(NC(=O)c2ccc3c(c2)OCCO3)cc1S(=O)(=O)Nc1cccc(Cl)c1	D2 antag 31
COCCNC(=O)CN1C(=O)c2cccnc2Oc2ccc(Cl)cc21	none (no result: D2 PAM-1, D2 ag-2, D2 antag)
O=[N+]([O-])c1ccc(/C=N/NS(=O)(=O)c2ccc(Cl)cc2)o1	D2 antag 45
Cc1ccc([N+](=O)[O-])c(OCCN2CCC(Cc3ccccc3)CC2)c1	D2 antag 68
CCOC(=O)C1=C(CN2CCN(c3ccccc3F)CC2)NC(=O)NC1c1ccc(OC)cc1 (centres undefined)	none (no result: D2 PAM-1, D2 ag-2, D2 antag)
COc1ccc(CC(=O)Nc2cc(S(=O)(=O)N3CCCCC3)ccc2C)cc1	D2 antag 30.7
Cc1nnc(SCc2cnc(-c3ccc(C(C)C)cc3)s2)n1C	D2 antag 67
COCCCNC(=O)C1CCN(c2ncnc3c2nc2n3CCCCC2)CC1	none (no result: D2 PAM-1, D2 ag-2, D2 antag)
Cc1ccc(-c2nc3ccc([N+](=O)[O-])cc3[nH]2)cc1	D2 antag 45
CCCOc1ccc(CNC(=O)c2oc3ccc4c(c3c2C)C(=O)CC(C)(CC)O4)cc1 (centres undefined)	none (no result: D2 PAM-1, D2 ag-2, D2 antag)
CN(C)CCNC(=O)c1cc2c(=O)n(C)c3ccccc3c2n1C	D2 PAM-2 33
CCOc1cc(C(=O)Nc2ccc([N+](=O)[O-])cn2)cc(OCC)c1OCC	D2 antag 69.0
CC1CN(CN2C(=O)c3ccccc3C2=O)CC(C)O1 (centres undefined)	none
CN(c1ccc(OCC(=O)N2CCOCC2)cc1)S(=O)(=O)c1ccc(F)cc1	none
COc1cccc(C(=O)Nc2cccc(OCC(=O)O)c2)c1	D2 antag 33.7
CCCCN1CCC(COC(=O)c2cc(Cl)c(N)c3c2OCCO3)CC1	D2 antag 64
COc1cccc(Cn2c(CNC(=O)CCc3ccccc3)nc3cccnc32)c1	none (no result: D2 PAM-1, D2 ag-2, D2 antag)
CCOc1cccc(CNc2ccc(O)cc2)c1OCc1ccc(Cl)cc1	D2 PAM-1 91, D2 ag-2 inconclusive
CCCC(=O)Nc1nc2c(s1)CC(C(C)(C)C)CC2 (centres undefined)	none (no result: D2 PAM-1, D2 ag-2, D2 antag)
Cc1ccc(/C=N/NC(=O)CSc2nnc(-c3ccc(Cl)cc3)n2-c2ccccc2)o1	D2 PAM-1 88, D2 ag-2 inconclusive
COc1ccc(Nc2nc(Cl)nc(Nc3ccc(OC)cc3OC)n2)c(OC)c1	D2 antag 51
CC1(C)Cc2c(sc(/N=C/N3CCCCCC3)c2C#N)C(C)(C)N1	none
O=[N+]([O-])c1ccc(N2CCN(CCO)CC2)cc1NCc1ccco1	D2 antag 34
CCOC(=O)C(=CNc1cc(C)nn1-c1ccc(C)cc1)C(=O)OCC	D2 PAM-1 64.9
Cc1nc2nncn2c(NCc2ccc(Cl)cc2)c1C	none (no result: D2 PAM-1, D2 ag-2, D2 antag)
Cc1ccc(/C(N)=N/OC(=O)N2c3ccccc3Sc3ccccc32)cc1	D2 PAM-1 101, D2 ag-2 inconclusive (no result: D2 ag-1, D2 PAM-2, D2 antag)
Cc1c(-n2cc(C(=O)c3cc(F)ccc3O)cc(C#N)c2=O)c(=O)n(-c2ccccc2)n1C	none (no result: D2 PAM-2)
Cc1noc(C)c1C(=O)OCC(=O)NC1CCCCC1C (centres undefined)	D2 PAM-2 37
Cc1ccccc1NC(=O)Cc1nc(COC(=O)CCc2ccccc2)cs1	none
Cc1c(C(=O)NCCCN2CCCC2=O)oc2ccc(S(=O)(=O)N3CCOCC3)cc12	D2 antag 44.3
O=C(NCCCN1CCCC1=O)Nc1ccc(Cl)cc1	none (no result: D2 ag-1, D2 PAM-2, D2 antag)
CN(C)c1cc(Nc2ccc(O)cc2)c([N+](=O)[O-])c2nonc12	none
O=S(=O)(c1ccc(SCCOc2cccc(Br)c2)nc1)N1CCCC1	D2 antag 42
COC(=O)c1ccccc1NC(=O)CSc1c2c(nc3ccc(Cl)cc13)CCCC2	none (no result: D2 PAM-1, D2 ag-2, D2 antag)

High-throughput results as filed in PubChem BioAssay.
